Assay results reported in PubChem BioAssay (Tox21).
Records with an inconclusive call do not appear. Active and inactive are the calls of the source. Unless noted, calls come from the whole dose curve; as a rule, active = well fitted curve in the direction sought with a large enough effect in the repeat runs; inconclusive = weak or mixed curves; inactive = no such curve, though single readings can be large; an effect the other way counts as inactive or inconclusive.

How the values were obtained:
[1] = qHTS assay for small molecules that induce genotoxicity in human embryonic kidney cells expressing luciferase-tagged ATAD5 (AID 651632); note: nearly all actives have a fitted effect of over 15% in size
Outline: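 A rise in luciferase signal from ATAD5-tagged HEK293T cells marks genetic stress. Cells were exposed to compounds for 16 hr at 37C, 5% CO2, then luciferase was quantified after a 30 min room-temperature incubation with Amplite.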

[2] = qHTS assay for small molecule agonists of the p53 signaling pathway - cell viability (AID 651633; calls by dose curve;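 note: p53RE-bla HCT reporter cells with a stable beta-lactamase p53 reporter; series mostly up to about 83 µM; nearly all actives have a fitted effect of over 30% in size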)
Outline: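 Viability counter-read: CellTiter-Glo luminescence (30 min, room temperature) in the same p53RE-bla plates. These plates had been exposed to compounds for 16 h at 37 C.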

[3] = qHTS assay for small molecules that induce genotoxicity in human embryonic kidney cells expressing luciferase-tagged ATAD5 - cell viability (AID 651634; calls by dose curve; note: nearly all actives have a fitted effect of over 25% in size)
Outline: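 Cytotoxicity counter-readout: after 15.5 hr compound treatment at 37C, live-cell protease activity in ATAD5-luciferase HEK293T cells measured by CellTiter-Fluor fluorescence, 30 min development at 37C.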

[4] = qHTS assay for small molecule disruptors of the mitochondrial membrane potential - cell viability (AID 720634; calls by dose curve;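 note: human HepG2 liver cancer cells; series mostly up to about 83 µM; nearly all actives have a fitted effect of over 20% in size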)
Outline: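 Cytotoxicity was quantified from ATP content by CellTiter-Glo luminescence in the same wells as the MMP dye read-out. HepG2 (2,000 cells/well) were plated overnight and exposed to compounds for 1 hr at 37 C.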

[5] = qHTS assay to test for compound auto fluorescence at 590 nm (red) in HepG2 cells (AID 720674)
Outline: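 We screened compounds on adherent HepG2 cells, incubating them for an hour at 37 C in 5% CO2 before reading emission at 590 nm under 540 nm excitation; values reflect equivalence to Rose Bengal sodium fluorescence.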

[6] = qHTS assay to test for compound auto fluorescence at 535 nm (green) in HepG2 cells (AID 720675)
[7] = qHTS assay to test for compound auto fluorescence at 460 nm (blue) in HEK293 cells (AID 720678)
Outline: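 Cells were seeded and left to adhere for 4-5 hr at 37C. Compounds were then pin-transferred. After an overnight incubation at 37C under 5% CO2, intrinsic fluorescence at 405/460 nm was measured and referenced to triamterene.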

[8] = qHTS assay to test for compound auto fluorescence at 590 nm (red) in HEK293 cells (AID 720679)
Outline: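 Each well held 2,000 HEK293 cells in medium containing 10% dialyzed FBS. Following 4-5 hr attachment at 37C, 23 nL test compound or DMSO was added; plates sat overnight, and red fluorescence (540/590nm) was recorded.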

[9] = qHTS assay to test for compound auto fluorescence at 535 nm (green) in HEK293 cells (AID 720680)
[10] = qHTS assay to test for compound auto fluorescence at 460 nm (blue) in HEK293 cell free culture (AID 720681)
Outline: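 Blue fluorescence (Ex 405/Em 460 nm, triamterene-equivalent) was read immediately after pin transfer of compound or DMSO into medium (DMEM, 10% FBS) without cells.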

[11] = qHTS assay to test for compound auto fluorescence at 535 nm (green) in HEK293 cell free culture (AID 720682)
Outline: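 Green-channel intensity (Ex/Em 485/535 nm) was recorded from compound-treated wells containing only DMEM with 10% FBS. Fluorescein provided the equivalency standard.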

[12] = qHTS assay to test for compound auto fluorescence at 590 nm (red) in HEK293 cell free culture (AID 720683)
Outline: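 Red-channel autofluorescence of compounds in culture medium (DMEM, 10% FBS), no cells, measured at 540/590 nm. Rose Bengal sodium is the reference fluorophore for equivalence.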

[13] = qHTS assay to test for compound auto fluorescence at 590 nm (red) in HepG2 cell free culture (AID 720684)
Outline: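 No cells present: MEM + 10% FBS only. Compound pinned in, red label read (540/590 nm). Activity = fluorescence equivalent to Rose Bengal sodium.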

[14] = qHTS assay to test for compound auto fluorescence at 460 nm (blue) in HepG2 cell free culture (AID 720685)
Outline: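 Cell-free plates of MEM plus 10% FBS received 23 nL compound or DMSO vehicle; blue-channel (405/460 nm) intensity scored against triamterene as reference fluorophore.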

[15] = qHTS assay to test for compound auto fluorescence at 535 nm (green) in HepG2 cell free culture (AID 720686)
[16] = qHTS assay to test for compound auto fluorescence at 460 nm (blue) in HepG2 cells (AID 720687)
Outline: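 Blue-channel autofluorescence (Ex/Em 405/460 nm, triamterene-equivalent) was measured after 1 hr compound exposure at 37 C, 5% CO2. Cells were HepG2, plated overnight at 37 C in MEM plus 10% FBS.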

[17] = target: Glucocorticoid receptor (Homo sapiens) (UniProt P04150); assay: qHTS assay to identify small molecule agonists of the glucocorticoid receptor (GR) signaling pathway (AID 720691; active = well fitted activation curve with a large enough effect in the signal ratio in the repeat runs, not every such curve was filed as active; the % refers to the signal ratio)
Outline: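 Agonist-mode qHTS in HeLa cells stably expressing a glucocorticoid-response-element beta-lactamase reporter. Fluorescence intensity read with FRET substrate (2 h, room temperature) after 18 h compound treatment at 37 C.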

[18] = target: Glucocorticoid receptor (Homo sapiens) (UniProt P04150); assay: qHTS assay to identify small molecule antagonists of the glucocorticoid receptor (GR) signaling pathway (AID 720692; active = well fitted inhibition curve with a large enough effect in the signal ratio in the repeat runs, not every such curve was filed as active; the % refers to the signal ratio)
Outline: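 Inhibition of dexamethasone-driven (5 nM final) beta-lactamase expression was measured in GRE-reporter HeLa cells over 18 h at 37C. Fluorescence was read after 2 h with the B/G FRET substrate at room temperature.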

[19] = qHTS assay for small molecule agonists of the p53 signaling pathway (AID 651631; calls by dose curve; note: nearly all actives have a fitted effect of over 15% in size)
Outline: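 We treat p53RE-bla HCT-116 cells with compounds for 16 h at 37 °C, add LiveBLAzer B/G FRET substrate for 2 h at room temperature, and measure fluorescence intensity.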

[20] = qHTS assay for small molecule disruptors of the mitochondrial membrane potential (AID 720635)
Outline: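 Mitochondrial membrane potential tracked with Mito-MPS dye, red aggregates (ex 540/em 590 nm) against green monomers (ex 490/em 535 nm). Compound treatment 1 hr at 37C, dye 30 min in HepG2.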

Measured: Potency

Sequence of Glucocorticoid receptor (Homo sapiens) (P04150 whole entry, looked up): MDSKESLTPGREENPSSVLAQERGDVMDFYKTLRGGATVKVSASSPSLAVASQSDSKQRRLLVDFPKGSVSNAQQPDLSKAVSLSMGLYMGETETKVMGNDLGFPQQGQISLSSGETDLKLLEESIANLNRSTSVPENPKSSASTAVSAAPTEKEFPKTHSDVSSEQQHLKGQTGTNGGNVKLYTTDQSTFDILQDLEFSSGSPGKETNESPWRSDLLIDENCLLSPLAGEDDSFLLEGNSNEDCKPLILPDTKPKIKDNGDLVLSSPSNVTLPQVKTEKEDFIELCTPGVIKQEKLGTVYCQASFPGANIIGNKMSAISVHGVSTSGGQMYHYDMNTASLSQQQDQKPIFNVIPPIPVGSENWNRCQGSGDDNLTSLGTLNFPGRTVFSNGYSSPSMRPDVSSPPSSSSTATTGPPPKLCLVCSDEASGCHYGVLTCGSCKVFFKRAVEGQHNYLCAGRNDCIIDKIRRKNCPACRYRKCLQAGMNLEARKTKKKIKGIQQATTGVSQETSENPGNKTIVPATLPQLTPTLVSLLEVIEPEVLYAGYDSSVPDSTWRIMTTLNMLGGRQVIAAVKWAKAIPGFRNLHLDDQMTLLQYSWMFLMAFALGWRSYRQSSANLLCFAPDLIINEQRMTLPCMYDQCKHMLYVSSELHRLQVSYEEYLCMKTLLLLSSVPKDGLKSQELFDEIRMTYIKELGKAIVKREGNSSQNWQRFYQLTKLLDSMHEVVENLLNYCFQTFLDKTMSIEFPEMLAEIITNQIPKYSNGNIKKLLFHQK

CCCN1CCC[C@@H]2Cc3[nH]ncc3C[C@H]21
not listed: [19] | [20]
inactive: all other assays above

NCCOS(=O)(=O)O
not listed: [19] | [20]
inactive: all other assays above

c1cncc([C@@H]2CCCCN2)c1
not listed: [3] | [11] | [20]
inactive: all other assays above

CC(C)(C)C(=O)C(Cl)Cl
not listed: [3] | [9] | [11] | [17] | [18]
inactive: all other assays above

Cc1ccc(-c2nc3ccc(C)cn3c2CC(=O)N(C)C)cc1
not listed: [1] | [4] | [15] | [17] | [18]
inactive: all other assays above

N#CN
not listed: [9] | [11] | [13] | [19]
inactive: all other assays above

N#CN=C1SCCN1Cc1ccc(Cl)nc1
not listed: [3] | [9] | [11] | [15]
inactive: all other assays above

COc1cc(CCN)cc(OC)c1OC
not listed: [11] | [19]
inactive: all other assays above

CC[C@@H](CO)NC(=O)[C@@H]1C=C2c3cccc4[nH]cc(c34)C[C@H]2N(C)C1
not listed: [9] | [17] | [18] | [19]
inactive: all other assays above

C/C=C/CC#N
not listed: [3] | [15] | [17] | [18] | [20]
inactive: all other assays above

CN(C)CCc1c[nH]c2cccc(OP(=O)(O)O)c12
not listed: [13] | [17] | [18] | [19]
inactive: all other assays above

C[C@]12C=CC(=O)C=C1CC[C@@H]1[C@@H]2CC[C@@]2(C)[C@H]1CC[C@]2(C)O
not listed: [17] | [18] | [19]
inactive: all other assays above

C=C1C[C@@H]2[C@H](CC[C@]3(C)C(=O)CC[C@@H]23)[C@@]2(C)C=CC(=O)C=C12
not listed: [17] | [18] | [19] | [20]
inactive: all other assays above

O=S1(=O)OCCO1
not listed: [3] | [9] | [18] | [20]
inactive: all other assays above

N[C@@H](Cc1ccc(Oc2cc(I)c(O)c(I)c2)c(I)c1)C(=O)O
not listed: [17] | [18] | [19]
inactive: all other assays above
